Reference: PubChem BioAssay (NCI)
The panel holds about 83,000 compounds, 20% with a hit somewhere; the sample as a whole holds those more often.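 Compound tested at a single concentration for 48 hours in 96-well plates; a percent growth value below 10 was scored as active.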 Active and inactive are the calls of the source.

Legend:
Assay in all cases: NCI-60 one-dose screen, 48 h (100 = growth as untreated, 0 = no growth, -100 = all killed)
Conditions in all cases: 10 µM unless noted
NCI-H23 lung = tested on: NCI-H23 lung
NCI-H226 lung = tested on: NCI-H226 lung
NCI-H322M lung = tested on: NCI-H322M lung
HOP-62 NSCLC = tested on: HOP-62 NSCLC
NCI-H460 lung = tested on: NCI-H460 lung
HOP-92 NSCLC = tested on: HOP-92 NSCLC
NCI-H522 lung = tested on: NCI-H522 lung
A549/ATCC NSCLC = tested on: A549/ATCC NSCLC
786-0 renal = tested on: 786-0 renal
COLO 205 colon = tested on: COLO 205 colon
DU-145 prostate = tested on: DU-145 prostate
K-562 leukemia = tested on: K-562 leukemia
MALME-3M melanoma = tested on: MALME-3M melanoma
MDA-MB-231 breast = tested on: MDA-MB-231 breast
RXF 393 renal = tested on: RXF 393 renal
SF-268 CNS = tested on: SF-268 CNS
SF-295 CNS = tested on: SF-295 CNS
SF-539 CNS = tested on: SF-539 CNS
UACC-257 melanoma = tested on: UACC-257 melanoma
M14 melanoma = tested on: M14 melanoma

Measured: growth

C=CCSSc1ncnc2c1ncn2C1OC(CO)C(O)C1O (stereo not given)
inactive: NCI-H23 lung 39.7% | NCI-H226 lung 65% | NCI-H322M lung 33.6% | HOP-62 NSCLC 19.8% | NCI-H460 lung 43.3% | HOP-92 NSCLC 28.2% | NCI-H522 lung 11.3% | A549/ATCC NSCLC 79.7% | 786-0 renal 14.6% | COLO 205 colon 25.6% | DU-145 prostate 35.2% | K-562 leukemia 40% | MALME-3M melanoma 48.3% | MDA-MB-231 breast 48.1% | RXF 393 renal 34.6% | SF-268 CNS 28% | SF-295 CNS 17.9% | SF-539 CNS 19.9% | UACC-257 melanoma 39.8% | M14 melanoma 15.4%

COc1cccc(-c2nc3sccn3c2-c2ccnc(NCCCNS(=O)(=O)c3cccc(F)c3)c2)c1
inactive: NCI-H23 lung 21.3% | NCI-H226 lung 19.1% | NCI-H322M lung 72% | HOP-62 NSCLC 33.4% | NCI-H460 lung 44.9% | HOP-92 NSCLC 49.5% | NCI-H522 lung 18.1% | A549/ATCC NSCLC 18.1% | 786-0 renal 52.6% | COLO 205 colon 19% | DU-145 prostate 31.9% | K-562 leukemia 11.4% | MALME-3M melanoma 28.1% | MDA-MB-231 breast 65.4% | RXF 393 renal 66.7% | SF-268 CNS 40.9% | SF-539 CNS 70% | UACC-257 melanoma 20.6% | M14 melanoma 10.9%
active: SF-295 CNS 9.57%

CCCCn1c(-c2ccc(C(=O)O/N=C(\N)c3ccc4c(c3)OCO4)cc2)nc(-c2ccccc2)c1-c1ccccc1
inactive: NCI-H23 lung 35.3% | NCI-H226 lung 49.9% | NCI-H322M lung 66.6% | HOP-62 NSCLC 79.7% | HOP-92 NSCLC 17.4% | A549/ATCC NSCLC 15.7% | 786-0 renal 41.9% | COLO 205 colon 57.5% | DU-145 prostate 46.4% | MALME-3M melanoma 55.6% | MDA-MB-231 breast 33.1% | RXF 393 renal 34.7% | SF-268 CNS 29.4% | SF-295 CNS 61.4% | SF-539 CNS 58.1% | UACC-257 melanoma 79.9% | M14 melanoma 54.1%
active: NCI-H460 lung 0.397% | NCI-H522 lung -37.1% | K-562 leukemia -5.48%

CC1CCNC(C)C1 (stereo not given)
inactive: NCI-H23 lung 104% | NCI-H226 lung 95.7% | NCI-H322M lung 109% | HOP-62 NSCLC 104% | NCI-H460 lung 105% | HOP-92 NSCLC 76.3% | NCI-H522 lung 103% | A549/ATCC NSCLC 112% | 786-0 renal 106% | COLO 205 colon 105% | DU-145 prostate 110% | K-562 leukemia 108% | MALME-3M melanoma 110% | MDA-MB-231 breast 107% | RXF 393 renal 108% | SF-268 CNS 104% | SF-295 CNS 103% | SF-539 CNS 99% | UACC-257 melanoma 110% | M14 melanoma 102%

O=C(/C=C/C=C/c1ccc2c(c1)OCO2)N/N=C\c1ccc(O)cc1O
inactive: NCI-H23 lung 30% | NCI-H226 lung 37.6% | NCI-H322M lung 17.8% | HOP-62 NSCLC 27.1% | NCI-H460 lung 14% | HOP-92 NSCLC 53.4% | NCI-H522 lung 21.1% | A549/ATCC NSCLC 36.1% | 786-0 renal 29% | COLO 205 colon 14% | DU-145 prostate 44% | K-562 leukemia 11.6% | MALME-3M melanoma 40.3% | MDA-MB-231 breast 34.4% | RXF 393 renal 57.9% | SF-268 CNS 24.4% | SF-295 CNS 13.8% | SF-539 CNS 13.3% | UACC-257 melanoma 28.5% | M14 melanoma 30.3%

COc1ccc(-c2nc3cc(C(=O)Nc4cc(OC)c(OC)c(OC)c4)ccc3n2C2CCCCC2)cc1
inactive: NCI-H23 lung 93.6% | NCI-H226 lung 86.9% | NCI-H322M lung 97.9% | HOP-62 NSCLC 105% | NCI-H460 lung 99.7% | HOP-92 NSCLC 72.7% | NCI-H522 lung 77.2% | A549/ATCC NSCLC 98.6% | 786-0 renal 107% | COLO 205 colon 110% | DU-145 prostate 103% | K-562 leukemia 76.1% | MALME-3M melanoma 95.6% | MDA-MB-231 breast 88.6% | RXF 393 renal 103% | SF-268 CNS 100% | SF-295 CNS 104% | SF-539 CNS 88.6% | UACC-257 melanoma 100% | M14 melanoma 96%

O=S(=O)(Nc1ccc(Cl)c(F)c1)c1ccc(-c2cnc(C3CC3)o2)cc1
active: NCI-H522 lung -15.8% | COLO 205 colon 1.76% | RXF 393 renal -7.66% | SF-539 CNS -15.5%
inactive: NCI-H23 lung 25.2% | NCI-H226 lung 58.6% | NCI-H322M lung 39.7% | HOP-62 NSCLC 32.5% | NCI-H460 lung 13.5% | HOP-92 NSCLC 42% | A549/ATCC NSCLC 30.1% | 786-0 renal 42.6% | DU-145 prostate 16.6% | K-562 leukemia 12.3% | MALME-3M melanoma 35.3% | MDA-MB-231 breast 37.8% | SF-268 CNS 52.1% | SF-295 CNS 10.3% | UACC-257 melanoma 52.9% | M14 melanoma 19.5%
